# Measured values as given in the supplement of paper PMC13380429.
# A number with no mark means an inactive call.
# Test system: Vero E6 infected with SARS-CoV-2
# Assay: inhibition of SARS-CoV-2 cytopathic effect; higher = more antiviral protection, active = above 15
# Conditions: 8.33 nM; 48 h
row,SMILES,inhibition of SARS-CoV-2 cytopathic effect [%]
1,CC1C=CC=CCCC=CC=CC=CC=CC(OC2OC(C)C(O)C(N)C2O)CC2OC(O)(CC(O)C(O)CCC(O)CC(O)CC(O)CC(=O)OC(C)C(C)C1O)CC(O)C2C(=O)O (centres undefined) [nystatin],-1.74
2,CCCNCCc1ccc(NS(=O)(=O)c2ccc(OC(F)(F)F)cc2)cc1,3.37
3,O=C(O)c1ccc(O)c2ncccc12,1.32
4,CC[C@@H]1C(=O)OC[C@@H]1Cc1cncn1C [pilocarpine],1.12
5,c1cnc(SCc2cccnc2)nc1 [tasuldine],1.66
6,CCOc1ccc(Cc2cc([C@@H]3O[C@H](SC)[C@@H](O)[C@H](O)[C@H]3O)ccc2Cl)cc1 [sotagliflozin],-2.52
7,COc1cc2c(cc1OC)-c1cc3nc4ccccc4nc3n1C(C)(C)C2,1.86
8,CC(C)NCC(O)c1ccc(N)c(C#N)c1 (centres undefined) [cimaterol],6.95
9,CCn1c(=O)c(-c2ccc(Cl)cc2Cl)cc2cnc(Nc3ccc(N4CCNCC4)c(F)c3)nc21,-2.53
10,CCn1cc(C(=O)O)c(=O)c2cc(F)c(N3CCNC(C)C3)c(F)c21 (centres undefined) [lomefloxacin],-0.12
11,N[C@@H](C(=O)O)c1ccc(C(=O)O)c(O)c1 (racemic) [4-carboxy-3-hydroxyphenylglycine-(RS)],-0.33
12,CN1c2c([nH]c(N)nc2=O)NC[C@@H]1CNc1ccc(C(=O)N[C@@H](CCC(=O)O)C(=O)O)cc1 [metafolin],2.72
13,Nc1ncnc2c1ncn2[C@@H]1O[C@H](C[C@@H](N)CC[C@H](N)C(=O)O)[C@@H](O)[C@H]1O [sinefungin],-10.2
14,CCN1CCCC1CNC(=O)c1cc(S(=O)(=O)CC)c(N)cc1OC (centres undefined) [amisulpride],-1.75
